Results: PubChem BioAssay (NCI)
This is part of a sample that, as a whole, favours compounds with a hit. Of some 83,000 tested, about 20% had one in any assay.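 How to read the values: 0–100, growth inhibition (40 = 60% inhibited); 0, no net growth; -100 to 0, cell death (-40 = 40% of starting cells died; -100 = all dead).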 Calls of active or inactive are those of the source. Rule for the calls: active = growth percent below 10; inactive = the rest.

Key:
Test in all cases: NCI-60 one-dose screen, 48 h (100 = growth as untreated, 0 = no growth, -100 = all killed)
Conditions in all cases: 10 µM unless noted
SK-MEL-2 melanoma = test system: SK-MEL-2 melanoma
SN12C renal = test system: SN12C renal
UO-31 renal = test system: UO-31 renal
TK-10 renal = test system: TK-10 renal
ACHN renal = test system: ACHN renal
CAKI-1 renal = test system: CAKI-1 renal
A498 renal = test system: A498 renal
CCRF-CEM leukemia = test system: CCRF-CEM leukemia
MOLT-4 leukemia = test system: MOLT-4 leukemia

Measured: growth

CCN(CC)CCCC(C)N=c1cc(Nc2cc(=NC(C)CCCN(CC)CC)c3cc(OC)ccc3o2)oc2ccc(OC)cc12 (configuration not stated)
active: SK-MEL-2 melanoma -83.9% | SN12C renal -9.47% | UO-31 renal -88.8% | TK-10 renal -50.2% | ACHN renal -14.1% | CAKI-1 renal -39.7% | A498 renal -8.63% | CCRF-CEM leukemia -41.7% | MOLT-4 leukemia -55.8%

CC[C@H](C)[C@H]1NC(=O)[C@@H](N[C@](C)(O)[C@@H](N)CC(C)C)[C@@H](C)OC(=O)[C@H](Cc2ccc(OC)cc2)N(C)C(=O)[C@@H]2CCCN2C(=O)[C@H](CC(C)C)NC(=O)[C@@H](C)C(=O)[C@H](C(C)C)OC(=O)C[C@@H]1O
active: SK-MEL-2 melanoma -55.8% | SN12C renal -8.75% | UO-31 renal -19.9% | TK-10 renal -15% | ACHN renal -10.9% | CAKI-1 renal -22.1% | A498 renal -28.9% | CCRF-CEM leukemia -19% | MOLT-4 leukemia -24.8%

COc1ccc([N+](=O)[O-])c(/C=C/C(=O)c2ccccn2)c1
inactive: SK-MEL-2 melanoma 114% | SN12C renal 81.2% | UO-31 renal 73.3% | TK-10 renal 126% | ACHN renal 68.9% | CAKI-1 renal 71.7% | A498 renal 83.3% | CCRF-CEM leukemia 49.6% | MOLT-4 leukemia 13.3%

COc1ccc(/C=C/C(=O)c2ccc(NC(=O)CN3CCN(c4cc5c(cc4F)c(=O)c(C(=O)O)cn5C4CC4)CC3)cc2)cc1
inactive: SK-MEL-2 melanoma 117% | SN12C renal 95.9% | UO-31 renal 90.5% | TK-10 renal 106% | ACHN renal 114% | CAKI-1 renal 93% | A498 renal 112% | CCRF-CEM leukemia 102% | MOLT-4 leukemia 101%

Cn1c(C(N)=O)cc2c1-c1nc(NC3CCCCC3)ncc1CCC2
inactive: SK-MEL-2 melanoma 105% | SN12C renal 90.9% | UO-31 renal 67.2% | TK-10 renal 89.4% | ACHN renal 85.8% | CAKI-1 renal 83.3% | A498 renal 46% | CCRF-CEM leukemia 93.9% | MOLT-4 leukemia 85.1%

COc1cc2c(cc1OC)C1(C)N(CC2)C(=O)OC1(C)C (configuration not stated)
active: MOLT-4 leukemia -75.3%
inactive: SK-MEL-2 melanoma 120% | SN12C renal 101% | UO-31 renal 91.3% | TK-10 renal 102% | ACHN renal 107% | CAKI-1 renal 102% | A498 renal 78.8% | CCRF-CEM leukemia 106%

Cc1cc(Nc2nc(-c3ccc(F)cc3)nc3ccccc23)n[nH]1
inactive: SK-MEL-2 melanoma 27.7% | SN12C renal 61.6% | UO-31 renal 32% | TK-10 renal 32.6% | ACHN renal 39.4% | CCRF-CEM leukemia 44.5% | MOLT-4 leukemia 64.1%
active: CAKI-1 renal -7.57% | A498 renal 1.89%

O=C(CN1CCN(c2cc3c(cc2F)c(=O)c(C(=O)O)cn3C2CC2)CC1)Nc1ccc(C(=O)/C=C/c2ccccc2)cc1
inactive: SK-MEL-2 melanoma 53.7% | SN12C renal 11.3% | UO-31 renal 45% | TK-10 renal 39.9% | ACHN renal 40.1% | CAKI-1 renal 73.1% | A498 renal 57.7% | CCRF-CEM leukemia 15.2% | MOLT-4 leukemia 19%

COc1ccc(/C=C/c2cc(N3CCOCC3)c3cc(F)c(F)cc3n2)cc1OC
inactive: SK-MEL-2 melanoma 45% | SN12C renal 44.4% | UO-31 renal 18.2% | TK-10 renal 31.9% | ACHN renal 26.4% | A498 renal 54.8% | CCRF-CEM leukemia 12.3%
active: CAKI-1 renal 8.6% | MOLT-4 leukemia 9.14%

CC[C@]1(O)C[C@@H]2CN(Cc3c([nH]c4ccccc34)[C@@](C(=O)OC)(c3cc4c(cc3OC)N(C)[C@H]3[C@@](O)(C(=O)OC)[C@H](OC(C)=O)[C@]5(CC)[C@@H]6C[C@@H]6CN6CC[C@]43[C@@H]65)C2)C1
inactive: SN12C renal 34.1% | UO-31 renal 68.5% | TK-10 renal 55.7% | ACHN renal 47.8% | CAKI-1 renal 50.6%
active: SK-MEL-2 melanoma 9.71% | A498 renal -8.06% | CCRF-CEM leukemia 1.15% | MOLT-4 leukemia 1.8%

Cc1cc(Nc2nc(C(=O)Nc3ccccc3)nc3ccccc23)n[nH]1
inactive: SK-MEL-2 melanoma 45.3% | SN12C renal 63% | UO-31 renal 37.3% | TK-10 renal 58.8% | ACHN renal 39.9% | CAKI-1 renal 24% | CCRF-CEM leukemia 38.1% | MOLT-4 leukemia 55.4%
active: A498 renal -1.3%

NS(=O)(=O)c1ccc(CN2C(=O)c3cccc4cccc(c34)C2=O)cc1
inactive: SK-MEL-2 melanoma 93% | SN12C renal 93.1% | UO-31 renal 57.3% | TK-10 renal 81.8% | ACHN renal 88.1% | CAKI-1 renal 75.9% | A498 renal 108% | CCRF-CEM leukemia 85.8% | MOLT-4 leukemia 95.5%

O=C(CCCn1c2c(sc3ccccc32)c(=O)n2nnc(-c3ccccc3)c12)NCCc1cnc[nH]1
active: SK-MEL-2 melanoma -90.3% | SN12C renal 1.75% | UO-31 renal -90.3% | TK-10 renal -89.4% | ACHN renal -19.4% | CAKI-1 renal -84%
inactive: A498 renal 27.2% | CCRF-CEM leukemia 38.4% | MOLT-4 leukemia 79.4%

CCCCCCc1nc2c(c(C)nn2-c2ccccc2)c2c1CCCCC2
inactive: SK-MEL-2 melanoma 116% | SN12C renal 104% | UO-31 renal 91.5% | TK-10 renal 126% | ACHN renal 107% | CAKI-1 renal 94.8% | A498 renal 104% | CCRF-CEM leukemia 101% | MOLT-4 leukemia 106%

Cc1ccc(Cn2c(-c3nonc3N)nc3ccccc32)cc1
inactive: SK-MEL-2 melanoma 78.2% | SN12C renal 96.3% | UO-31 renal 66.2% | TK-10 renal 90.4% | ACHN renal 92.3% | CAKI-1 renal 69.7% | A498 renal 40.4% | CCRF-CEM leukemia 67.2% | MOLT-4 leukemia 56.2%

COc1ccc(/C=N/NC(=O)Cn2c(Cc3cccc4ccccc34)nc3ccccc32)cc1
inactive: SK-MEL-2 melanoma 99.5% | SN12C renal 93.1% | UO-31 renal 72.1% | TK-10 renal 105% | ACHN renal 107% | CAKI-1 renal 83.8% | A498 renal 85.5% | CCRF-CEM leukemia 91% | MOLT-4 leukemia 69.5%

CCN(CC)c1cc(/C=C/c2ccc(OC)c(OC)c2)nc2cc(F)c(F)cc12
inactive: SN12C renal 57% | UO-31 renal 75.3% | CAKI-1 renal 46.8% | CCRF-CEM leukemia 29.7% | MOLT-4 leukemia 49.2%
active: SK-MEL-2 melanoma -58.2% | TK-10 renal -28.6% | ACHN renal -50.9% | A498 renal -2.91%

COc1cc(-c2n[nH]nc2-c2ccc3c(c2)OCCO3)cc(OC)c1OC
active: A498 renal -14.6% | CCRF-CEM leukemia 5.78% | MOLT-4 leukemia 5.49%
inactive: SK-MEL-2 melanoma 26.6% | SN12C renal 31% | UO-31 renal 27.1% | TK-10 renal 52.4% | ACHN renal 12.3% | CAKI-1 renal 18.4%

COc1cccc(NC(=O)Cn2cc3c(=O)oc4ccccc4c3n2)c1
inactive: SK-MEL-2 melanoma 101% | SN12C renal 103% | UO-31 renal 88.5% | TK-10 renal 111% | ACHN renal 116% | CAKI-1 renal 95.6% | A498 renal 87.2% | CCRF-CEM leukemia 102% | MOLT-4 leukemia 111%

Cn1cc(C=O)c2ccccc21
inactive: SK-MEL-2 melanoma 109% | SN12C renal 91.7% | UO-31 renal 60.6% | TK-10 renal 102% | ACHN renal 93.5% | CAKI-1 renal 94.6% | A498 renal 95.4% | CCRF-CEM leukemia 90.6% | MOLT-4 leukemia 92%

COc1ccc(/C=C/c2nc(N3CCOCC3)c3nc(Cl)c(Cl)cc3n2)cc1OC
inactive: SK-MEL-2 melanoma 99.1% | SN12C renal 98.3% | UO-31 renal 108% | TK-10 renal 104% | ACHN renal 100% | CAKI-1 renal 93.7% | A498 renal 93.7% | CCRF-CEM leukemia 99.3% | MOLT-4 leukemia 87.6%

COC1=CC(c2ccc[nH]2)=N/C1=C\c1[nH]c(C)c(C(=O)CCCCC(=O)Oc2ccc3c(c2)CCC2C3CC[C@]3(C)[C@@H](O)CC[C@@H]23)c1C (some centres not stated)
inactive: SK-MEL-2 melanoma 70.5% | SN12C renal 58.8% | UO-31 renal 42.7% | TK-10 renal 96.7% | ACHN renal 62.9% | CAKI-1 renal 25.7% | A498 renal 38.5% | CCRF-CEM leukemia 17.2% | MOLT-4 leukemia 22.8%

c1ccc([P+](CCC[P+](c2ccccc2)(c2ccccc2)c2ccccc2)(c2ccccc2)c2ccccc2)cc1
inactive: SK-MEL-2 melanoma 71.1% | SN12C renal 78% | UO-31 renal 82.3% | TK-10 renal 81.8% | ACHN renal 98.5% | CAKI-1 renal 94.7% | A498 renal 86.1% | CCRF-CEM leukemia 45.8% | MOLT-4 leukemia 79.6%

O=[N+]([O-])c1cc(S(=O)(=O)OCC2CO2)ccc1Cl (configuration not stated)
inactive: SK-MEL-2 melanoma 88.4% | SN12C renal 103% | UO-31 renal 89.7% | TK-10 renal 114% | ACHN renal 98.5% | CAKI-1 renal 104% | A498 renal 121% | CCRF-CEM leukemia 76.7% | MOLT-4 leukemia 95.3%

Nc1c(C(=O)Nc2cccc(C(F)(F)F)c2)sc2nc3c(cc12)CCCCCC3
inactive: SK-MEL-2 melanoma 51.4% | CAKI-1 renal 20.8% | CCRF-CEM leukemia 51% | MOLT-4 leukemia 45.6%
active: SN12C renal 5.73% | UO-31 renal -2.04% | TK-10 renal 5% | ACHN renal -35.6% | A498 renal -28.3%

CCn1cc(C(=O)O)c(=O)c2cc(F)c(N3CCN(S(=O)(=O)c4c(C)cc(C)cc4C)CC3)cc21
inactive: SK-MEL-2 melanoma 88.7% | SN12C renal 88.5% | UO-31 renal 33.1% | TK-10 renal 97.5% | ACHN renal 75.8% | CAKI-1 renal 89.5% | A498 renal 78.9% | CCRF-CEM leukemia 81.8% | MOLT-4 leukemia 75.9%

Nc1c(C(=O)Nc2cccc(Cl)c2Cl)sc2nc3c(cc12)C(=O)CCC3
active: A498 renal -3.22%
inactive: SK-MEL-2 melanoma 38% | SN12C renal 86.8% | UO-31 renal 78.8% | TK-10 renal 81.9% | ACHN renal 98.1% | CAKI-1 renal 79% | CCRF-CEM leukemia 86.2% | MOLT-4 leukemia 106%

CCC1=C[C@@H]2CN(C1)Cc1c([nH]c3ccccc13)[C@@](C(=O)OC)(c1cc3c(cc1OC)N(C=O)[C@H]1[C@@](O)(C(=O)OC)[C@H](OC(C)=O)[C@]4(CC)[C@@H]5C[C@@H]5CN5CC[C@]31[C@@H]54)C2
active: CAKI-1 renal 8.29% | A498 renal -8.16% | CCRF-CEM leukemia 8.71%
inactive: SK-MEL-2 melanoma 18% | SN12C renal 21.9% | UO-31 renal 28.7% | TK-10 renal 49.2% | ACHN renal 35.6% | MOLT-4 leukemia 13.4%
